# Screening data (PubChem BioAssay)
# In the library only some 6.6% were active in any assay of this set; here they are far more common.
# KB-V1 cytotox: KB-V1 MDR subline cytotoxicity. KB-V1 MDR cells viability, CellTiter-Glo, 72 h. Potency, µM (titrated, usually from 46.1 µM), hits mostly cytotoxic. 400,000 compounds, 3.4% hits. AID 1347076; note: % is set by controls: 0 for no effect and ±100 for the full control effect; nearly all actives have a fitted effect of over 60% in size
#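 KB-V1 cells (P-gp-expressing MDR subline of KB-3-1) in phenol-red-free DMEM with 10% FBS were exposed to library compounds over a concentration series for 72 h at 37 degrees C. Viability read by CellTiter-Glo luminescence; concentration-effect curves fitted after normalization.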
# HepG2 tox: HepG2 cytotoxicity, counter-screen for TGF-b inhibitors. HepG2 CAGA-GFP viability, ATP luminescence, 18 h. Potency, µM (highest dose often 46.1 µM), without a hit: at the highest dose activity change, negative = cytotoxicity, hits mostly cytotoxic. 410,000 compounds, 0.76% hits
#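 CellTiter-Glo luminescence gave cytotoxicity after 18 hours at 37 degrees C. The cells were HepG2 CAGA-GFP in 1% FBS DMEM, stimulated with 500 pg/mL TGF-beta after compound addition. %Activity was normalised to no-cell wells (complete cell-killing) and DMSO (no toxicity), and curves were fitted and classified.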
# HT1080 IDH1KD tx: toxicity to HT-1080 IDH1 knockdown cells (counter line). Potency, µM (doses to about 46.1 µM), for the others: top-dose activity, negative = toxicity, most hits filed as cytotoxic. HT-1080 IDH1 knockdown viability, ATP luminescence, 48 h. 360,000 compounds, 2% hits;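 note: 0% = DMSO wells and -100% = cell-free medium wells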
#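 Viability of IDH1-knockdown HT-1080 fibrosarcoma cells was assessed by CellTiter-Glo after 48 h at 37 °C with titrated compound; concentration-effect curves were classified by fit quality and response size.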
# TGFb inhibitor: TGF-b pathway inhibition | Potency, µM (top dose mostly 46.1 µM), for inactives: at the highest dose activity, negative = inhibition, usual class: inhibitors | 410,000 compounds, 1.2% hits | HepG2 CAGA-GFP TGF-b/SMAD3 reporter, GFP fluorescence, 18 h; TGF-beta stimulated, 500 pg/mL final; note: % is set by controls: 0 for no effect and ±100 for the full control effect; nearly all actives have a fitted effect of over 65% in size
#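 Using HEPG2 CAGA-GFP reporter cells at 1000 cells/well, we pinned test compounds, stimulated with recombinant TGF-beta (500 pg/mL final) and measured total well GFP after 18 h.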
# KB-3-1 cytotox: kills parental KB-3-1 adenocarcinoma cells; KB-3-1 viability, CellTiter-Glo ATP luminescence, 72 h; Potency, µM (series often up to 46.1 µM), most hits filed as cytotoxic; 400,000 compounds, 1.4% hits; note: % is set by controls: 0 for no effect and ±100 for the full control effect; nearly all actives have a fitted effect of over 60% in size
#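 KB-3-1 parental drug-naive adenocarcinoma cells in DMEM/10% FBS, incubated 72 h at 37 C with pin-transferred compounds across a concentration series. Viability by CellTiter-Glo luminescence; concentration-response curves fitted after normalization.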
# HT1080NT lethal: kills 2HG-producing HT-1080-NT fibrosarcoma cells; 360,000 compounds, 1.6% hits; Potency, µM (highest dose often 46.1 µM), for inactives: at the highest dose activity, negative = less viability, most hits filed as cytotoxic; AID 686970; HT-1080-NT fibrosarcoma viability, CellTiter-Glo ATP luminescence, 48 h;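 note: NT is the 2HG producing partner of a matched IDH1 knockdown line; 0% = DMSO-treated cells and -100% = media-only wells without cells; nearly all actives have a fitted effect of over 55% in size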
#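 HT-1080-NT; 750 cells/well; 5% FBS RPMI; 48 h compound, 37 degrees C; CellTiter-Glo luminescence; curve fitting and curve-class assignment.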
# * marks the source's active call; other numbers are inactive results; i = inactive; u = inconclusive; x = no result shown. Calls come from the whole dose curve; as a rule, active = well fitted curve in the direction sought with a large enough effect; inconclusive = small, poorly fitted or top-dose-only effect, or another doubt; inactive = no such curve, though single readings can be large; an effect the other way counts as inactive or inconclusive. Potency is the fitted concentration of half-maximal effect.
SMILES,KB-V1 cytotox,HepG2 tox,HT1080 IDH1KD tx,TGFb inhibitor,KB-3-1 cytotox,HT1080NT lethal
CCOC(=O)N1CCN(C(=O)CSc2ccc(C(=O)OC)cc2[N+](=O)[O-])CC1,i,-12%,0%,0%,i,-10%
CC(=O)NS(=O)(=O)c1ccc(NC(=O)C(Sc2ccccc2)c2ccccc2)cc1 (centres undefined),u,9%,5%,3%,i,10%
COc1cc(SC)ccc1C(=O)NCCOc1c(C)cc(C)cc1C,21µM*,-38%,u,-8%,u,-24%
C[C@H](NC(=O)OC(C)(C)C)c1nnc(SCc2ccc(Cl)cc2Cl)o1,18µM*,-17%,x,u,u,x
Cc1sc2nc(C3CC3)nc(SCC(=O)N3c4ccccc4CC3C)c2c1C (centres undefined),5.8µM*,-21%,u,11%,i,u
CCOc1ccc(CCNc2nc3c(c(=O)n(C)c(=O)n3C)n2CC)cc1OCC,u,-4%,6%,11%,15µM*,-1%
COc1ccc(-c2cc(NC=O)c3ncc(-c4ccc(OC)c(OC)c4)n3c2)c(OC)c1,1.2µM*,-19%,0.082µM*,u,0.65µM*,0.0073µM*
O=C(Cn1ncc(Cl)c(Cl)c1=O)Nc1ccc2c(c1)OCO2,u,-39%,18µM*,u,u,u
CC1(C)CC(=O)C2=C(C1)OC1=C(C(=O)CC(C)(C)C1)C2c1ccc(O)cc1O,i,7.1µM*,5µM*,7.1µM*,i,5.6µM*
O=C(Nc1ccc(Cl)cc1)Nc1ccc2c(c1)N1CCN=C1S2,u,-34%,33µM*,-14%,i,21µM*
CCN(CC)CCn1c(C)nc2c(sc3nc4c(cc32)COC(C)(C)C4)c1=O,i,-19%,8%,13%,i,5%
C#C[C@]1(OC(C)=O)CCC2C3CCC4=CC(=O)CC[C@@H]4C3CC[C@@]21C (some centres undefined),9.2µM*,-29%,-2%,1%,u,0%
COC(=O)c1c(NC(=O)CS(=O)(=O)c2ccc(C)cc2)sc2c1CCCCC2,x,-10%,x,-30%,x,x
COc1ccc(Cn2cccc(NC(=O)Nc3cccc(C#N)c3)c2=O)cc1,4.1µM*,-20%,-13%,-9%,i,-7%
CCN1CCN(c2oc(/C=C/c3cc(OC)c(OC)c(OC)c3)nc2C#N)CC1,x,-2%,x,1%,x,x
Cn1c(=O)cc(OCC(=O)N2CCCc3ccccc32)c2ccccc21,15µM*,-27%,1%,0%,i,6%
CC(=O)c1sc(Nc2cccc3ccccc23)nc1C,i,-5%,0%,4%,i,9%
Cc1cccc(N2CCN(S(=O)(=O)c3cc(-c4cc(C)no4)ccc3C)CC2C)c1 (centres undefined),u,-35%,4.6µM*,-3%,u,u
Cc1c(C(=O)OC2CCC(C)CC2)[nH]c2c1C(=O)CC(c1ccc(F)cc1)C2 (centres undefined),x,-3%,x,3%,x,x
Cc1ccccc1NC(=O)CSc1nc2c(oc3ccccc32)c(=O)n1Cc1ccco1,i,-11%,x,2%,i,x
CCCn1c(=N)n(CC(=O)c2ccco2)c2ccccc21,u,-9%,-15%,1%,i,8%
Cc1ccc(NC(=O)CC2Nc3cccc4cccc(c34)NC2=O)cc1 (centres undefined),x,-28%,x,11µM*,x,x
Cn1c(=O)c2cc(NC(=S)NCc3ccccc3F)ccc2n1C,i,4%,-2%,4%,i,u
Cc1ccc(NC(=S)NNC(=O)c2c(Cl)c(C)nn2C)cc1,16µM*,-24%,u,u,i,u
CCCN1CNc2c(c(=O)[nH]c(=S)n2CCc2cc(OC)cc(OC)c2)C1,x,x,13%,x,x,1%
SMILES,KB-V1 cytotox,HepG2 tox,HT1080 IDH1KD tx,TGFb inhibitor,KB-3-1 cytotox,HT1080NT lethal
Cc1oc(-c2ccccc2F)nc1Cn1c(SCc2cccc(C(F)(F)F)c2)nc2ccncc21,i,-65%,x,u,i,x
COCCSc1nnc(NC(=O)CCS(=O)(=O)c2ccccc2)s1,i,-25%,23µM*,u,i,u
CCC(=O)N(Cc1ccc(C)cc1)Cc1cc2cc3c(cc2[nH]c1=O)OCO3,12µM*,7%,-15%,u,i,5%
COc1nc(Nc2cccc(F)c2)nc(OC)n1,6.5µM*,-6%,3%,-8%,u,-2%
COc1ccc(-c2onc(C)c2-c2cscn2)c(O)c1,i,-11%,5%,0%,i,9%
Cc1ccc(C)c(-n2cc(-c3ccccc3)nc2SCC(=O)Nc2ccccc2)c1,u,-19%,x,u,i,x
O=C(Nc1cnccn1)Nc1cccc(Cl)c1Cl,12µM*,0%,22%,-1%,u,17%
Cc1ccc2ccc3ccc(C)nc3c2n1,i,-10%,u,u,i,0.0058µM*
CCCCCCCCCCCCCCCC[n+]1ccc(CC(O)c2c(C)[nH]c3ccccc23)c2ccccc21 (centres undefined),16µM*,8.9µM*,x,u,16µM*,x
Cc1ccc(NC(=O)Cn2c(O)c(N=NC(=O)c3ccncc3)c3ccccc32)cc1,i,-3%,13%,-1%,i,14%
CC(=O)N1N=C(c2ccc3ccccc3c2)OC1(C)C,18µM*,2%,3%,6%,u,0%
Cc1ccc(-c2nc(NCCN(C)C)c3ccccc3n2)cc1,u,-12%,21µM*,u,u,u
C/C(=N\Nc1ncc(Cl)cc1Cl)c1ccc(C#N)cc1,u,64%,-8%,-7%,i,-11%
